Assay results taken from PubChem BioAssay.
The source made the active and inactive calls.

How the values were obtained:
[1] = binders of probe aFSTL3 on microarray, primary screen, stem cell growth factor project, biochemical, small-molecule microarray, fluorescence 635/667 (AID 1064); details: higher = more signal;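 also: measures binding of the biotinylated anti-FSTL3 antibody to printed compounds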
[2] = binders from COS7 lysate, DM2A8 probe, primary screen, torsin A project, cell lysate, small-molecule microarray, fluorescence 635/667 (AID 1065); details: higher = more signal, COS7 lysate expressing mutant human TOR1A
[3] = binders of probe aFGF2 on microarray, primary screen, stem cell growth factor project, biochemical, small-molecule microarray, fluorescence 635/667 (AID 1067); details: higher = more signal;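 also: measures binding of biotinylated aFGF2 protein to printed compounds on slides; z-score merges feature fluorescence and signal-to-noise across triplicate slides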
[4] = binders of probe aFGF10 on microarray, primary screen, stem cell growth factor project, biochemical, small-molecule microarray, fluorescence 635/667 (AID 1071); details: higher = more signal;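 also: score merges 667 nm spot intensity and signal to noise from triplicate slides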
[5] = target: Neurogenic locus notch homolog protein 2 (Homo sapiens) (UniProt Q04721); experiment: Notch2 binders on small-molecule microarrays, primary screen, biochemical, small-molecule microarray, 635 nm fluorescence, stem cell growth factors (AID 1073); details: Notch2 binding, higher = more signal
[6] = target: Pro-neuregulin-1, membrane-bound isoform (Homo sapiens) (UniProt Q02297); experiment: NRG1 binders on small-molecule microarrays, primary screen, psychiatric disease protein project, biochemical, small-molecule microarray, fluorescence 635/667 (AID 1075); details: NRG1 binding, 635 nm fluorescence, higher = more signal;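 also: score combines 667 nm spot fluorescence with signal to noise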
[7] = system: Neuregulin-1 EGF-like domain; experiment: binders of neuregulin-1 EGF-like domain, primary screen, biochemical, small-molecule microarray, 635 nm fluorescence (AID 1081); details: small-molecule microarray binding, higher = more signal;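 also: binding of the protein to compounds printed on small-molecule microarray slides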
[8] = FRG1 promoter luciferase signal modulators, primary screen, FRG1 inhibition for FSHD, cell-based, C2C12 myotubes, firefly/Renilla luciferase, luminescence (AID 1084); details: higher = more signal, called active from +8 up or from −8 down
[9] = binders of probe aFST on microarray, primary screen, stem cell growth factor project, biochemical, small-molecule microarray, fluorescence 635/667 (AID 1086); details: higher = more signal;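 also: score merges 667 nm fluorescence with signal-to-noise of each printed compound spot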
[10] = binders of probe aHhip on microarray, primary screen, stem cell growth factor project, biochemical, small-molecule microarray, fluorescence 635/667 (AID 1087); details: higher = more signal;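 also: score merges spot fluorescence at 667nm with spot signal to noise ratio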
[11] = system: PRMT1 (protein arginine N-methyltransferase 1); experiment: PRMT1 binders on small-molecule microarrays, primary screen, biochemical, small-molecule microarray, 635 nm fluorescence (AID 1088); details: small-molecule microarray binding, higher = more signal;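 also: binding of Prmt1 protein to compounds spotted on small-molecule microarray slides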
[12] = yeast growth modulation, basal conditions, primary screen, YJM789 clinical isolate, OD600, 24 h (AID 1089);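 also: growth of clinical yeast isolate S. cerevisiae YJM 789 seeded 1000 cells per well; test concentration not given here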; details: S. cerevisiae YJM789 growth, higher = more signal, called active from +8 up or from −8 down
[13] = fission yeast growth modulation, primary screen, strain 972, OD600, 24 h, no modulator (AID 1090);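 also: basal condition with compound alone and no growth modifier present; test concentration not given here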; details: S. pombe 972 growth, higher = more signal, called active from +8 up or from −8 down
[14] = S. cerevisiae growth modulation with rapamycin, primary screen, strain BY4716, OD600, 96 h (AID 1091); details: higher = more signal, called active from +8 up or from −8 down; also: test concentration not given here
[15] = target: Torsin-1A-interacting protein 2 (Homo sapiens) (UniProt Q8NFQ8); experiment: LULL1 binders on small-molecule microarray, primary screen, cell lysate, human LULL1 lysate, 635/667 nm fluorescence (AID 1092); details: hLULL1 lysate binding, 635 nm fluorescence, higher = more signal;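 also: probe is lysate of COS7 cells overexpressing human LULL1; score merges per-feature 667 nm fluorescence with signal-to-noise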
[16] = E. coli growth modulation, two-sided OD650, primary screen, E. coli filamentation project, strain DRC41, 24 h (AID 1093); details: OD650, 24 h, higher = more signal, called active from +8 up or from −8 down;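 also: MC1000 strain lacking acrAB efflux and sulA so SOS filamentation is blocked; test concentration not given here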
[17] = small-molecule microarray binders of probe aLefty2, primary screen, biochemical, biotinylated probe, 635/667 nm fluorescence (AID 1094); details: higher = more signal;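 also: score merges spot fluorescence near 667 nm with spot signal-to-noise ratio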
[18] = system: Noggin (protein binding on small-molecule microarray); experiment: Noggin binders on small-molecule microarray, primary screen, biochemical, 635/667 nm fluorescence (AID 1095); details: 635 nm fluorescence, higher = more signal;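 also: score merges 667 nm feature fluorescence with signal to noise over triplicate slides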
[19] = target: Neurogenic locus notch homolog protein 3 (Homo sapiens) (UniProt Q9UM47); experiment: NOTCH3 binders on small-molecule microarray, primary screen, biochemical, 635/667 nm fluorescence (AID 1096); details: NOTCH3 binding, 635 nm fluorescence, higher = more signal
[20] = small-molecule microarray binders of probe aEGFR, primary screen, biochemical, biotinylated probe, 635/667 nm fluorescence (AID 1097); details: higher = more signal;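 also: probe is a biotinylated anti-EGFR antibody binding compounds printed on slides; score combines fluorescence near 667 nm and signal to noise of each spot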

Chain of Neurogenic locus notch homolog protein 3 (Homo sapiens) (Q9UM47 whole entry, looked up): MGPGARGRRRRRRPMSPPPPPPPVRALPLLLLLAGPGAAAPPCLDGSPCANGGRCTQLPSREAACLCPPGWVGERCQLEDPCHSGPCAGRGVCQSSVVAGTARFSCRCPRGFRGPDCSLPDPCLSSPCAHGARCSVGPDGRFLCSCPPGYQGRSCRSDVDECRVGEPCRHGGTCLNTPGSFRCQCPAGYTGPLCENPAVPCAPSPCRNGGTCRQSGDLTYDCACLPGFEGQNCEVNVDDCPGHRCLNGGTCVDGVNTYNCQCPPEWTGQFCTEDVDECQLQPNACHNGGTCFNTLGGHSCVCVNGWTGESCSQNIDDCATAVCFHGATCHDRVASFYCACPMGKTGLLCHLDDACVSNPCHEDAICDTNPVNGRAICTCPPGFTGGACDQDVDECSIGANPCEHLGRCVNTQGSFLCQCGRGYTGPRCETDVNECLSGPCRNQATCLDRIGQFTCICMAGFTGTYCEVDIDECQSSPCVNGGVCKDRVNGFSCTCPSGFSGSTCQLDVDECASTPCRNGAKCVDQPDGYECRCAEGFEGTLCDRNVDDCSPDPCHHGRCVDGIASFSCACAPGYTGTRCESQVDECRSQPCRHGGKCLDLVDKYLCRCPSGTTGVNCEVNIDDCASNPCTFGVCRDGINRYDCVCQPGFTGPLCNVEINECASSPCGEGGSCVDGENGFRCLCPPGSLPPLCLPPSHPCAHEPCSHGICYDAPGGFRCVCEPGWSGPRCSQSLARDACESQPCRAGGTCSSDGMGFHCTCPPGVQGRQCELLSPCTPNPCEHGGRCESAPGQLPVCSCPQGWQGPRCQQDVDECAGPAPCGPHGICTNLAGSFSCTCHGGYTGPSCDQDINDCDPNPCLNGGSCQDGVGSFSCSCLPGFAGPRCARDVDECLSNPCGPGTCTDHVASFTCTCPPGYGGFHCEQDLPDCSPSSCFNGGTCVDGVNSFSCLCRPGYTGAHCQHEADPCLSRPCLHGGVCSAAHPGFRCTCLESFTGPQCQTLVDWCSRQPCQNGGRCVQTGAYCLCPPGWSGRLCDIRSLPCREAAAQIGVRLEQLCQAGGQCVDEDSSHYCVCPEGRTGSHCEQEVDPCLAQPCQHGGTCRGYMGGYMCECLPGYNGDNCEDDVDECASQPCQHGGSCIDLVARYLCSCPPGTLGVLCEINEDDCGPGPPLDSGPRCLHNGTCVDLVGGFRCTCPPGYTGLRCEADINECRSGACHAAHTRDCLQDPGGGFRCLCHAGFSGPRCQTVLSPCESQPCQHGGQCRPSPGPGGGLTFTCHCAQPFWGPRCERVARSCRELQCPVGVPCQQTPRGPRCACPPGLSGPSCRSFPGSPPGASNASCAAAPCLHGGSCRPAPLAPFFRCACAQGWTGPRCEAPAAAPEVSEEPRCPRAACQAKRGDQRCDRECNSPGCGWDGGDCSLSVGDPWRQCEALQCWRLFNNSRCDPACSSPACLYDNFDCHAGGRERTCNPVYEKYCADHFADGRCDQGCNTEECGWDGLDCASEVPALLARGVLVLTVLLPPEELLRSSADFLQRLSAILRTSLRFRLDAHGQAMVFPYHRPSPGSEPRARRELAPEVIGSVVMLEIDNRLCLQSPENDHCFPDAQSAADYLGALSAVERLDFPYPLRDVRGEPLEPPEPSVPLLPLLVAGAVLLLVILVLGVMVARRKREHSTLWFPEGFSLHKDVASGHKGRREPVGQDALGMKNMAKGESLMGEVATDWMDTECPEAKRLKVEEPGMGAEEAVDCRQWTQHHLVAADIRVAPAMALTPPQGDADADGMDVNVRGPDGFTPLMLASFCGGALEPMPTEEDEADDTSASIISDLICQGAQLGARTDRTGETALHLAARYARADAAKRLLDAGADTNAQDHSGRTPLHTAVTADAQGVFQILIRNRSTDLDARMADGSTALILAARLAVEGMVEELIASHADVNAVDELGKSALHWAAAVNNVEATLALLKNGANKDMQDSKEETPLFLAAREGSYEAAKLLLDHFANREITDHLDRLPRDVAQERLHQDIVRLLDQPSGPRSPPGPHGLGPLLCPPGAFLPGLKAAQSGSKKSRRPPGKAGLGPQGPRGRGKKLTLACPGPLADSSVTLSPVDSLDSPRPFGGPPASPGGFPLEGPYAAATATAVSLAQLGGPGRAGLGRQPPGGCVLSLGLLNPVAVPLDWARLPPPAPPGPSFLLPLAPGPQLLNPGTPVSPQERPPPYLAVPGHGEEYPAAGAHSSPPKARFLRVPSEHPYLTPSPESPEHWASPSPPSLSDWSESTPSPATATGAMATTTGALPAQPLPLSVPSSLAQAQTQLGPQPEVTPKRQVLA
Chain of Pro-neuregulin-1, membrane-bound isoform (Homo sapiens) (Q02297 whole entry, looked up, the tested form may be a part, canonical isoform): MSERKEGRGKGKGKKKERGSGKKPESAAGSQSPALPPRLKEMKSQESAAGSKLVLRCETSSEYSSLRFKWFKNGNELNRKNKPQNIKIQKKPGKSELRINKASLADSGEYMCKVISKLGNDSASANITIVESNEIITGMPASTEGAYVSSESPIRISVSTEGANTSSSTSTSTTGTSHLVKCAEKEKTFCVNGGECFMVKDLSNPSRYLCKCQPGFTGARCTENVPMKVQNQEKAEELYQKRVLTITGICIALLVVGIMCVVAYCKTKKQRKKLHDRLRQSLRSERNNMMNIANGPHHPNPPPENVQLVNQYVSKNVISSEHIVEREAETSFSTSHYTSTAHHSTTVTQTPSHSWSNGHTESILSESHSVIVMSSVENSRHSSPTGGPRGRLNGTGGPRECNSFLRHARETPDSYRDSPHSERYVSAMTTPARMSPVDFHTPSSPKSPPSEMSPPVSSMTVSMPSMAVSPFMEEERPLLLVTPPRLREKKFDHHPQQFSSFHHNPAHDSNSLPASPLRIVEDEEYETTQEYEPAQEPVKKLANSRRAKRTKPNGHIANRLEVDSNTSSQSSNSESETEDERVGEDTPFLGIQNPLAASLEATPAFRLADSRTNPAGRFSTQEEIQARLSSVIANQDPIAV
Chain of Torsin-1A-interacting protein 2 (Homo sapiens) (Q8NFQ8 whole entry, looked up): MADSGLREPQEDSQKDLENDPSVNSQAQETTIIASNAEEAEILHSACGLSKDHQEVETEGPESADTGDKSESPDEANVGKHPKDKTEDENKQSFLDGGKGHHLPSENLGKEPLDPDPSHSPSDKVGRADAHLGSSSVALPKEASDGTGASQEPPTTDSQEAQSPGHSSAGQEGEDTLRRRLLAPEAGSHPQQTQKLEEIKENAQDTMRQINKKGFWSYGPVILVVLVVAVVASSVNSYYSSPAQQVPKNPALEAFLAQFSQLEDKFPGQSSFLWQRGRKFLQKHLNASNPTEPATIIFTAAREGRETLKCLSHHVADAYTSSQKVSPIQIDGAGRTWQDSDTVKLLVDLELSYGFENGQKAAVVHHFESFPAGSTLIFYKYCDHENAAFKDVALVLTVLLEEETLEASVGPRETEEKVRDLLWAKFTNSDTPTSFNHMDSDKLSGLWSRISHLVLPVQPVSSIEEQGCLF

SMILES | composite z-score [1] | composite z-score [2] | composite z-score [3] | composite z-score [4] | composite z-score [5] | composite z-score [6] | composite z-score [7] | z-score [8] | composite z-score [9] | composite z-score [10] | composite z-score [11] | z-score [12] | z-score [13] | z-score [14] | composite z-score [15] | z-score [16] | composite z-score [17] | composite z-score [18] | composite z-score [19] | composite z-score [20]
COc1ccc(OC[C@@H]2CC3[C@@H](c4ccc(Br)cc4)[C@H](C)CC[C@H]3C(=O)O2)cc1 (stereo not given in full) | -0.416 | 0.138 | -0.142 | 0.0248 | 0.407 | 0.093 | -0.216 | -0.321 (inactive) | 0.204 | -0.0645 | 0.112 | -0.251 (inactive) | -2.64 (inactive) | 0.0176 (inactive) | 0.82 | -0.145 (inactive) | -0.158 | 0.991 | 0.509 | -0.159
O=C1C=C[C@@H](O)[C@@H]2[C@@H]3C(=O)N(Cc4ccc5c(c4)OCO5)C(=O)[C@@H]3CC[C@@H]12 | -0.624 | -0.0026 | -0.0925 | 0.28 | 0.628 | 0.199 | 0.764 | 0.189 (inactive) | 0.233 | 0.0722 | -0.846 | 0.564 (inactive) | -0.681 (inactive) | 0.621 (inactive) | 0.221 | 0.446 (inactive) | -0.116 | 0.652 | 0.676 | -0.0731
CC(CCN1CCCCc2nc(C)c(C)cc21)=NOC[C@@H](O)[C@H]1O[C@@H]2OC(C)(C)O[C@@H]2[C@H]1O | -0.368 | 0.454 | -0.138 | 0.188 | -0.224 | 0.459 | 0.0465 | 0.442 (inactive) | -0.346 | -0.136 | 0.908 | -1.58 (inactive) | 0.186 (inactive) | -0.164 (inactive) | -0.428 | 0.579 (inactive) | -0.225 | 1.07 | 0.218 | -0.0179
CC(CCC(=O)OC[C@H]1O[C@H](C#Cc2ccccc2)C=C[C@@H]1Oc1ccc(C)cc1)=NOC[C@@H](C)[C@H](OCc1ccccc1)C(C)C | -0.205 | -0.0926 | -0.121 | -0.122 | -0.67 | -1.01 | -1.05 | -0.234 (inactive) | -0.114 | -0.175 | -0.694 | -0.78 (inactive) | 0.484 (inactive) | -0.468 (inactive) | -1.27 | -0.346 (inactive) | -0.342 | 0.809 | -1.27 | -0.24
CC(C)=CCCC(C)=CCON=C1C[C@@H](O)[C@@H](O)[C@@H]2[C@@H]3C(=O)N([C@@H](C)c4ccccc4)C(=O)[C@@H]3CC[C@@H]12 | -0.465 | -0.0543 | -0.0493 | 0.374 | 0.449 | 0.137 | 0.661 | -0.366 (inactive) | 0.11 | -0.249 | -0.744 | -0.208 (inactive) | 0.301 (inactive) | -0.362 (inactive) | 0.676 | 0.215 (inactive) | -0.166 | 0.331 | 0.508 | -0.111
